Bioassay records (PubChem)
PGC1a acetyl inh: PGC1a acetylation modulation, inhibitor mode; inhibition, % at 15.6 µM; AID 651687; U2OS PGC1a acetylation, AlphaScreen anti-acetyl-lysine; with virally co-expressed GCN5 acetyltransferase; actives 0.17% (n = 350,000);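 active = every replicate shows inhibition of at least 40%; inconclusive = mean inhibition at least 40% but some replicate below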
Rce1 inh: inhibitors of yeast Ras-converting enzyme; yeast membranes, quenched prenylated peptide cleavage fluorescence; calls only; actives 0.27% (n = 290,000); AID 2563;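 active = fall in fluorescence gain of 50% or more versus controls, with final raw signal at or below 3038400; inconclusive = same 50% fall but final raw signal above 3038400; inactive = fall in fluorescence gain under 50%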
Target sequence (Q03530 whole entry, looked up): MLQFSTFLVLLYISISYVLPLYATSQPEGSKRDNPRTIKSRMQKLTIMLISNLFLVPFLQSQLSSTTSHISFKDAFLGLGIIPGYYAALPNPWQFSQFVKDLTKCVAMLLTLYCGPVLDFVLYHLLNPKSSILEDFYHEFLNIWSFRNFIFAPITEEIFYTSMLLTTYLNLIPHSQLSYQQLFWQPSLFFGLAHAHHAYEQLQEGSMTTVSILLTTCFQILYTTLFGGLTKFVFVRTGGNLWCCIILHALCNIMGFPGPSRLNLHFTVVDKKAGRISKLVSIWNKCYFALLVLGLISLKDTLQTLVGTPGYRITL
AI-2 QS modul: modulators of Vibrio harveyi AI-2 quorum sensing system | Vibrio harveyi JMH597 AI-2 luminescence/OD600 ratio, 9 h; active compounds read low; strain lacks LuxN and CqsS sensors; 0 = neutral-control median | activity change, % at 7.5 µM | actives 0.4% (n = 300,000) | AID 2094; in the data active = activity change below about -75%, passing the limit was not always enough; inconclusive = no clear call, values can overlap the other calls;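 note: luminescence divided by OD600 gain over 9 h not by final OD600 alone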
HIF activator: HIF pathway transcriptional activation; U2OS HRE-luciferase reporter, luminescence; normalized: DMSO 0%, desferrioxamine 100%; actives 0.32% (n = 300,000); activation, % at 7.5 µM (by protocol);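 active = mean activation of at least 10% of the iron chelator positive control signal, with at least half of replicates also reaching 10%; inconclusive = mean and replicate majority disagree about reaching 10%; inactive = mean and most replicates under 10%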
C2C12 statin: suppression of simvastatin myotoxicity; C2C12 myotubes + simvastatin, ATP luminescence, 48 h; scaled: DMSO 0, geranylgeraniol control 100; rescue of ATP level, % at 7.49 µM; actives 0.78% (n = 330,000); AID 602340;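 active = mean ATP rescue above about 67%, or every replicate alone reaching that limit, limit read from the data, passing the limit was not always enough; inconclusive = no clear call, values can overlap the other calls; inactive = mean under the limit and some replicate under it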;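 note: myotubes were challenged with 10 µM simvastatin during compound exposure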
Hits are given with their value; i = inactive; ? = inconclusive; nt = no result given; + = active, no number. In the library only some 1.3% were active in any assay of this set; here they are far more common.

SMILES	PGC1a acetyl inh	Rce1 inh	AI-2 QS modul	HIF activator	C2C12 statin
C[C@@H]1CN([C@@H](C)CO)C(=O)c2cc(NC(=O)NC3CCCCC3)ccc2O[C@@H](C)CCCCO[C@H]1CN(C)C(=O)c1ccccc1	i	nt	nt	nt	85
Cc1ccccc1NC(=O)CC1c2ccccc2CC(C)(C)N1C (configuration not stated)	83	i	i	i	nt
CCC(CC)C(=O)NC12CC3CC(CC(C3)C1)C2	i	i	i	i	89
Cc1[nH]n(-c2ccccc2)c(=O)c1C(C[N+](=O)[O-])c1ccc(Br)cc1 (configuration not stated)	i	i	i	i	nt
O=S(=O)(Nc1ccc(S(=O)(=O)Nc2ccccc2)cc1)c1ccccc1	i	i	i	i	i
COc1cccc(C(C[N+](=O)[O-])c2c(C)[nH]n(-c3ccccc3)c2=O)c1 (configuration not stated)	i	i	?	55	i
CCOC(=O)c1nnn2c1nc(N1CCCCC1)c1ccccc12	i	i	i	i	nt
CO[C@@H]1CN(C)C(=O)c2ccc(NS(C)(=O)=O)cc2OC[C@H](C)N(C(=O)c2ccc3c(c2)OCO3)C[C@H]1C	i	nt	nt	nt	i
CCOc1ccc(N2C(=O)CC(Cc3ccc(Br)cc3)C2=O)cc1 (configuration not stated)	70.9	i	i	i	i
CO[C@H]1CN(C)C(=O)c2ccc(NC(=O)Nc3ccccc3)cc2OC[C@@H](C)N(C(=O)CN(C)C)C[C@@H]1C	i	nt	nt	nt	i
Cc1cc(Nc2ccccc2)cc(=O)n1C	59	i	i	41	nt
COc1cccc(Nc2nc(C)nc3c2oc2ccccc23)c1	i	+	i	i	i
COc1cccc(-c2cnc3c(c2)C(=O)N([C@@H](C)CO)C[C@@H](C)[C@H](CN(C)C(=O)Nc2ccccc2F)O3)c1	i	nt	nt	nt	nt
COc1ccc(-c2cc(C(=O)N3CCN(c4ccccc4)CC3)c3ccccc3n2)cc1	nt	+	i	i	nt
COc1cccc(-c2csc(N3CCN(C(=O)Nc4ccc(F)cc4)CC3)n2)c1	i	i	i	i	i
Cc1nc2c(C(=O)N3CCCCC3)cnn2c(C)c1Cc1ccccc1F	i	i	i	i	nt
COCCCNC(=O)c1c(NC(=O)C2COc3ccccc3O2)sc2c1CCCC2 (configuration not stated)	i	i	i	i	96
COC(=O)Cn1cc(C(=O)OC)c2ccccc21	i	i	i	i	98
O=C(N/N=C/c1cc2c3c(c1O)CCCN3CCC2)c1ccccc1O	nt	i	i	55	nt
CCOC(=O)c1[nH]c(C)c(C(=O)NCC2CCCO2)c1C (configuration not stated)	i	i	i	i	75
CS(=O)(=O)N1CCCCN2[C@@H](CO)[C@H](c3ccc(C#Cc4ccccn4)cc3)[C@@H]2C1	i	nt	nt	nt	nt
C[C@H](CO)N1C[C@H](C)[C@@H](CN(C)C(=O)C2CCC2)Oc2cc(-c3ccccc3)ccc2S1(=O)=O	i	nt	nt	nt	i
COc1ccc(NC(=O)/C(Cl)=C(/Cl)S(=O)Cc2ccccc2)cn1 (configuration not stated)	71	i	i	i	nt
CC(=O)NC(c1ccco1)c1ccc2cccnc2c1O (configuration not stated)	nt	i	i	i	i
C[C@@H]1CN([C@H](C)CO)C(=O)c2cc(NS(=O)(=O)c3ccc(Cl)cc3)ccc2O[C@@H]1CN(C)Cc1ccc(C(=O)Nc2ccccc2N)cc1	i	nt	nt	nt	97
SMILES	PGC1a acetyl inh	Rce1 inh	AI-2 QS modul	HIF activator	C2C12 statin
CCOC(=O)CNc1c(-c2ccccc2)nc2ccc(Cl)cn12	i	i	i	i	98
CNC(=O)COc1cccc(C(=O)NCc2ccccc2)c1	nt	i	i	i	nt
COc1ccc(S(=O)(=O)NCC(=O)Nc2ccc(F)cc2)cc1	i	nt	nt	nt	i
Cc1ccc(N2N=C(C(=O)O)CCC2=O)cc1Cl	i	i	i	i	124
Cc1cccc(NC(=O)c2onc3c2CCCC3)n1	i	i	i	i	nt
COc1ccc(NC(=O)N(C)C[C@H]2Oc3ccc(N(C)C)cc3CC(=O)N([C@@H](C)CO)C[C@@H]2C)cc1	i	nt	nt	nt	i
CCCc1c(O)c2ccccc2n(-c2ccccc2)c1=O	i	i	i	i	i
Cc1ccc(C(=O)c2c3ccccc3[n+]([O-])n2CCC(=O)O)cc1	i	nt	nt	nt	80
O=C(CN1CCC(C(=O)c2ccc(Cl)cc2)CC1)Nc1ccc2c(c1)OCCO2	i	i	i	74	i
O=C1NN=C(c2ccc(Cl)cc2)CC1c1cccc(Cl)c1 (configuration not stated)	i	i	i	i	137
c1cncc(-c2ccc(C3[C@H]4CNC[C@@H]3N4CC3CCCCC3)cc2)c1 (some centres not stated)	i	nt	nt	nt	nt
COc1ccc(CN(C)C[C@H]2Oc3ccc(NS(=O)(=O)c4ccc(Cl)cc4)cc3CC(=O)N([C@@H](C)CO)C[C@@H]2C)cc1	i	nt	nt	nt	86
Cc1cc(C)n2c(SCc3c(C)noc3C)nnc2n1	i	nt	nt	nt	93
CCOC(=O)c1c(C)sc2c1N(C(=O)CN(CC)CC)c1cc(Cl)ccc1S2	i	i	i	i	115
CCOC(=O)C1C(c2cc(OC)c(OC)c(OC)c2)NC(=S)NC1(O)C(F)(F)F (configuration not stated)	i	i	i	i	100.6
CC1=C2[C@@H](c3ccccc3)OB(O)C[C@@H]2n2c(=O)n(-c3ccccc3)c(=O)n2C1	i	nt	nt	nt	nt
O=C(O)C1CCC(=O)N(C2CC2)C1c1ccccc1 (configuration not stated)	i	i	i	i	107
CCOC(=O)Cn1cc(C(=O)OC)c2ccccc21	i	i	i	i	i
O=C(O)CCCN1C(=O)/C(=C/c2ccc(-c3nc4ccccc4s3)o2)SC1=S	i	i	i	i	i
COc1ccccc1C(=O)NCC(=O)OC(C)C(=O)NC1CCCCC1C (configuration not stated)	i	nt	nt	nt	i
CCC(=O)N(C)C[C@@H]1Oc2cc(C3=CCCCC3)ccc2S(=O)(=O)N([C@@H](C)CO)C[C@@H]1C	i	nt	nt	nt	i
CCN1C(=O)CS/C1=N\S(=O)(=O)c1ccc(Cl)cc1	i	i	i	i	i
O=C(NCc1cccnc1)c1ccc([N+](=O)[O-])o1	nt	i	-109	i	i
O=C(NCC[C@@H]1CC[C@H](NC(=O)C2CC2)[C@@H](CO)O1)Nc1ccc(Cl)cc1	i	nt	nt	nt	i
COC(=O)CN1C(=O)[C@H]2[C@@H](c3ccc(C)o3)N3C(=O)CN(CCO)C(=O)[C@@]3(Cc3ccccc3)[C@H]2C1=O	nt	i	i	i	i
CCOc1cc(-c2noc(CCC(=O)NCCc3ccccc3)n2)ccc1OC	i	i	i	i	i
Cc1cc(N)c(NC2=CC(=O)CC(C)(C)C2)cc1C	i	i	i	i	138
CN1C(=O)c2cc(NC(=O)C3CC3)ccc2OC[C@H]2O[C@@H](CC(=O)O)CC[C@@H]21	i	nt	nt	nt	nt
CCN1CCN(Cc2c(O)ccc3c(=O)c(-c4ccccc4OC)coc23)CC1	nt	+	i	i	nt
Cn1c(=O)cc(Nc2ccccc2)[nH]c1=O	i	i	i	i	i
